The values that follow come from PubChem BioAssay AID1347423 (Functional Genomics Laboratory (NCATS/FGL), 2020).

The whole screen tested about 52,000 sequences, of which about 210 (0.4%) were called active.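 How the source made its calls: active means gene whose silencing raises cell survival under the drug, median off-target-corrected z-score across its silencing RNAs 2 or more; inactive means the rest.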 The full list was thinned out, with actives kept by preference.

This assay in a line: Resistance to Poly (ADP-Ribose) Polymerase inhibitor: Gene Identification via Genome-wide siRNA Screen. The note with it: mouse BRCA2 R2336H ES cells, olaparib, CellTiter-Glo viability; active compounds read high. The method in brief: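 Genome-wide siRNA screen (3 siRNAs/gene, 20 nM) in mouse ES cells carrying hypomorphic BRCA2 R2336H; olaparib 500 nM added 48 h post-transfection, CellTiter-Glo viability 72 h later. Normalized to plate-median negative control; MAD z-scores, gene median, seed-adjusted.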
Take “GCUUGUGAAAAAUUAUGAGTT against Ipo7”: the z-score was -1 (inactive).
Take CGGUAUCUCAACUUUUACATT against Stra8: the z-score was 0.301 (inactive).
Then CCACAGCCAAAUGCACAAGTT against Gm1631, with -0.237 (inactive).
Consider “GGAUGUCAGCUGGUGGUUATT against Tmprss6”, for which the z-score is -0.447 (inactive).
GGCAUUUGAAGAUGUUUCUTT against Hmgb3: the z-score was 1.56 (active).
On to CCUGCCUUUUCCUAAUGAATT against Ovca2, for which the z-score was 0.573 (inactive).
“GCCCUCAGGUGGUUCUUAATT against C030036P15Rik”: the z-score was -1.76 (inactive).
Take GGAGAAGAAGCAGAGAGAATT against C530028I08Rik: the z-score is -0.263 (inactive).
Then GCAAUGUCGCCAAACGUAATT against Zfpn1a1, with -0.213 (inactive).
“GGAAGACCUGAUUGGAAAATT against Trpm1”: the z-score was 0.553 (inactive).
With CCAGAGUAAGAGUAAAAGCTT against Mamdc2, the z-score is 1.32 (inactive).
With “GGCUCCUUAAAGAUAUGUUTT against Nsmaf” the figure was 0.332 (inactive); with “GGAAAUCUUACAGACUGAGTT against Grid2”, 2.5 (active); with GGCUGCCUCGAAAUUACAATT against Lamb3, -1.79 (inactive).
As for “GGAGGAGGAGGACUUUGAUTT against 5830417I10Rik”, the z-score is -1.23 (inactive).
GCAAUGGUUGGUUCAAUAATT against 5730427C23Rik: the z-score is -1.47 (inactive).
As for GGAUAUUGAACACUUCUUGTT against D330017J20Rik, the z-score is 1.25 (inactive).
Then “GCCCGCUCUCGGAUUUUGATT against Htr1b”, with 2.87 (active).
Take GCUUAAGGACGCAUUGAAATT against Pthlh: the z-score is -0.0187 (inactive).
Turning to GGAGAUAAAAGUUUCAUCUTT against Jmjd2b, the z-score was 0.46 (inactive).
As for CCACAAAGAAUGCAUUACUTT against BC022146, the z-score is -1.42 (inactive).
With GGAUGUGGCUGCUUUGAAGTT against Wbscr27, the z-score was 0.123 (inactive).
For the sequence GGAGUGAUUAACCUAACUCTT against Crip3, the z-score is -0.183 (active).
With GGAAUCCAUGCAGAAAUAATT against Pcdhga6 the figure was 1.54 (inactive).
For the sequence GGCAUUCUUAUAAAGAAACTT against Ube2q, the z-score was 3.88 (inactive).
On to “CCUGGUAACAGUCAUAAAUTT against Lhfpl2”, for which the z-score was -0.196 (inactive).
With GGUGAUCCUCAUCAUCAGUTT against 2400010G15Rik the figure was 2.76 (active).
Then GGAUGCUCUCUUAAAUGGATT against AI595338, with -0.0806 (inactive); and GGAUCUGAAGGAAUACUUUTT against 2400010G15Rik, with 2.14 (active); and GGCUGUUUGUGGUAUAGGUTT against Lrrc3, with 1.52 (inactive).
“GCUGAGGGUUGAUUAGUGGTT against H2-Bl”: the z-score is -1.2 (inactive).
Then CCAUAAACGACGAAAUGAUTT against Usp11, with 2.97 (active).
For the sequence CGACUUCAUAAUUAUGCAATT against Als2, the z-score was 0.307 (inactive).
As to GGGAAAUGUGUGUUAUCUGTT against Rnf126, the z-score is 1.17 (inactive).
Turning to “GGGUUAUGUCUGUGGAGCUTT against Bcl2l2”, the z-score is 1.54 (active).
With GGCCAAAGAGGAGGAAAACTT against D5Bwg0834e, the z-score was -0.569 (inactive).
For the sequence GGCUGUGGACUUUUGUAAUTT against 3110002H16Rik, the z-score is 0.704 (inactive).
In the case of “CCUUCUGGUGCUUUUAGAGTT against Tlm”, the z-score is 0.431 (inactive).
As to GGAAAGAAAAAAGAUGGUCTT against Riok1, the z-score was -1.05 (inactive).
For GCUUAGACUCACCAAAGGCTT against Gpr26, the z-score is 1.11 (inactive).
Regarding CCGCACAGACCAUAGUAGATT against 1700121L12Rik, the z-score is 0.0169 (inactive).
In the case of GGGCUAUAACCCUGAAGAUTT against Rarg, the z-score is 1.67 (active).
As to CGUGUAAAAGCCGGAUUGATT against 1500015L24Rik, the z-score is 0.909 (inactive).
For the sequence GAUAUAAGGACUCUUUGAATT against 4732486J07Rik, the z-score is -0.212 (inactive).
Take “GGUGCCUAAUGGAUAAGAATT against Thrap2”: the z-score was 0.923 (inactive).
On to GGAGUACGUUGACAUCAUCTT against Timp4, for which the z-score was -1.01 (inactive).
With CCUAUUUUUUCUCCACUGATT against Sntg1 the figure was -0.718 (inactive).
As for GGAUUAAUUAAUACUUGGCTT against 3010033P07Rik, the z-score is 0.03 (inactive).
Regarding GGUGCAGCCACGAAAACAUTT against Lmln, the z-score is 1.57 (inactive).
CGAACAGUCUGUAUGGCGATT against Jak1: the z-score was 3.46 (active).
As to CCUGCACAGGAUAAUUAUGTT against Zfp426, the z-score is 1.21 (inactive).
GGUUAUGAGGCUUAAUAAATT against 2810423G08Rik: the z-score was 1.54 (inactive).
With CCAAGCAACACCACUCAUCTT against Centb2 the figure was -0.144 (inactive).
GCAGGUGCCAACAUUAUUGTT against 0610039C21Rik: the z-score was 1.5 (inactive).
For the sequence GGGACAGUCUUCAGUGACATT against 0610037L13Rik, the z-score is -2.25 (inactive).
With “GGACAAGGAUGCAAUUAUCTT against 4833427G06Rik”, the z-score is -2.12 (inactive).
Regarding GGUCGGUGUUUUAUCUGCUTT against BC019537, the z-score is -1.19 (inactive).
Consider GGAAGAUUUUUCAAAGGAUTT against Itgb6, for which the z-score is 2.51 (active).
On to GGCCAAUUUGAAUAAUCUATT against Zfp119, for which the z-score is 0.0816 (inactive).
On to GGAGAGUACUAAAUUUAAGTT against 4833418A01Rik, for which the z-score was 0.0243 (inactive).
With CCAAAUUCAUUCUAGCUCGTT against Copeb, the z-score was 0.474 (inactive).
Turning to GGUUGUUUAAACUCAGUUUTT against Slco4c1, the z-score is -1.83 (inactive).
In the case of GGUCUCCACCUCCAUAUCCTT against Slc15a3, the z-score is 0.715 (inactive).
For the sequence CGAUAAACUGGAUACCACUTT against A430083B19Rik, the z-score was -0.3 (inactive).
Turning to GCAGUAUAUCCUACAUUGGTT against Olfr510, the z-score was 1.69 (active).
Turning to GGACGAACCUUUAUACCAGTT against Arhgef15, the z-score is -1.21 (inactive).
For the sequence GCCAAUGAUGUAGCAAAUUTT against Slc20a1, the z-score was 2.1 (active).
